Inconclusive results are not listed. A call without a number means that no potency is given here. Calls of active or inactive are those of the source. Unless noted, calls follow the shape of the dose curve; as a rule, active = well fitted curve in the direction sought with a large enough effect; inconclusive = small, poorly fitted or top-dose-only effect, or another doubt; inactive = no such curve, though single readings can be large; an effect the other way counts as inactive or inconclusive.
Columns and labels:
[1] = Validation of Assay for Modulators of Lamin A Splicing (AID 1459; active = well fitted curve in the direction sought with a large enough effect in the signal ratio; the % refers to the signal ratio;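 also: cells exposed to compound for two days before reading; ratio rise marks activators and ratio drop marks inhibitors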)
In short: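 S3 HeLa stably expressing lamin A-EGFP splicing minigene and DsRed2, 600 cells/well in Opti-MEM with 2% FBS, treated 48 h at 37C; laser-scanning cytometry gives GFP/RFP total intensity ratio; ancitabine positive control, 0.5% DMSO vehicle.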

[2] = qHTS Assay for Lipid Storage Modulators (AID 1519; calls by dose curve); settings: Drosophila S3 cells, BODIPY lipid droplet/cell ratio, laser cytometry, cells loaded with oleic acid
In short: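 Cells seeded at 5,000 per well were treated with compounds over a concentration series and loaded with oleic acid (400 uM, as added). Lipid droplet fluorescence (488 nm excitation, 500-530 nm channel) was read by laser-scanning cytometry and normalized to 20 uM Triacsin C.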

[3] = target: DNA repair nuclease/redox regulator APEX1 (Homo sapiens) (UniProt P27695); experiment: qHTS Validation Assay for Inhibitors of the Human Apurinic/apyrimidinic Endonuclease 1 (APE1) (AID 1705;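 also: TAMRA fluorescence gain over two minutes as APE1 cuts a quenched THF abasic duplex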)
In short: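 Fluorogenic double-stranded THF abasic-site substrate (5'-TAMRA/3'-BHQ-2), 50 nM final. Enzyme preincubated with compound 15 min at room temperature, then substrate added. Kinetic fluorescence (ex 525/em 598 nm) read three times at 60 s intervals; activity taken as third-minus-first read difference.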

[4] = Counterscreen for APE1 Inhibitors: Fluorescent Dye Displacement Validation Assay (AID 1707)
In short: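 Thiazole Orange displacement from dsDNA: 250 nM ThO with 50 nM TAMRA-labelled abasic-site (tetrahydrofuran) duplex in 50 mM Tris-HCl pH7.5, 50mM NaCl, 2 mM MgCl2, 0.01% Tween-20. Loss of endpoint fluorescence (ex 480 nm, em 540 nm) flags DNA binders.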

[5] = qHTS for differential inhibitors of proliferation of Plasmodium falciparum line 7G8 (AID 1815);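 also: potency is read from the fitted curve at half-maximal effect; parasite growth measured after three days of incubation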
[6] = qHTS for differential inhibitors of proliferation of Plasmodium falciparum line GB4 (AID 1816); settings: Potency: Plasmodium falciparum GB4 proliferation inhibition;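 also: potency is read from the fitted curve at half-maximal effect; parasite growth measured after 72 h incubation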
[7] = qHTS for differential inhibitors of proliferation of Plasmodium falciparum line 3D7 (AID 1876); also: potency is read from the fitted curve at half-maximal effect
[8] = qHTS for differential inhibitors of proliferation of Plasmodium falciparum line W2 (AID 1883); settings: Potency: Plasmodium falciparum W2 proliferation inhibition;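 also: potency is read from the fitted curve at half-maximal effect; parasites grown with compound for 72 h before lysis and staining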
[9] = qHTS for differential inhibitors of proliferation of Plasmodium falciparum line HB3 (AID 1886); settings: Potency: Plasmodium falciparum HB3 proliferation inhibition;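 also: potency is read from the fitted curve at half-maximal effect; parasites grown with compound for 72 h before SYBR Green readout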
[10] = qHTS Assay for Modulators of Human Peripheral Myelin Protein 22 (PMP22) Expression/Activity (AID 1967; active = well fitted curve in the direction sought with a large enough effect in the signal ratio; the % refers to the signal ratio)
In short: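 Mouse MSC80 Schwann cells carrying Pmp22 promoter–green click beetle luciferase plus EF-alpha–red luciferase control, dosed 24 h at 37 °C. Dual-filter luminescence, overlap-corrected; %Activity from green/red ratio normalised to untreated cells, concentration-response curves fitted.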

[11] = target: Ferritin light chain (Equus caballus) (UniProt P02791); experiment: qHTS Validation Assay for Identification of Novel General Anesthetics (AID 2323)
In short: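 Horse-spleen apoferritin (10 uM) in PBS with 50% saturated 1-aminoanthracene; compounds pin-transferred, 10 min at room temperature. Fluorescence read at 380/535 nm, normalized to free 1-AMA and 1-AMA/apoferritin values; four-parameter Hill fit.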

[12] = target: ATP-dependent DNA helicase Q1 (Homo sapiens) (UniProt P46063); experiment: qHTS Validation Assay for Inhibitors of RecQ-Like Dna Helicase 1 (RECQ1) (AID 2353)
In short: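 50 nM RECQ1T1 preincubated 15 min with compound in Tris pH 8.0 buffer with MgCl2, DTT, Tween-20 and 2.5 ug/ml poly(dI-dC); started with 200 nM TAMRA/BHQ-2 forked duplex and 2 mM ATP. Unwinding read as fluorescence (525/598 nm), two reads 2 h apart.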

[13] = Validation screen for inhibitors of Lassa infection (AID 463096; calls by dose curve)
[14] = Validation screen for small molecules that induce DNA re-replication in MCF 10A normal breast cells (AID 463097); also: nearly all actives have a fitted effect of over 60% in size
In short: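 MCF 10A cells exposed to compound 48 hr at 37 C, 5% CO2, then Hoechst-stained 40 min. Laser-scanning imaging of nuclear DNA content (405 nm ex, 500-530 nm em); re-replication scored as rise in nuclei with elevated fluorescence intensity.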

[15] = target: M-phase phosphoprotein 8 (Homo sapiens) (UniProt Q99549); experiment: qHTS Validation Assay for Inhibitors for MPP8 Chromodomain Interactions with Methylated Histone Tails (AID 488949); also: top concentration of the series differs between compounds; nearly all actives have a fitted effect of over 55% in size
In short: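 MPP8 (50 nM) was pre-bound to 50 nM biotinylated H3(1-18)K9me3 peptide in PBS pH 7.4 with 0.01% Tween-20. Compounds were then added for 30 min at room temperature, and complex disruption was read by AlphaScreen with streptavidin donor and nickel-chelate acceptor beads.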

[16] = target: Transient receptor potential cation channel subfamily V member 1 (Homo sapiens) (UniProt Q8NER1); experiment: HTS Assay for Compounds that Act as Enhancers of the Vanilloid Receptor 1 (AID 488979)
In short: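 TRPV1-expressing cells loaded with Fluo-8 calcium dye; compounds added and calcium influx read kinetically for 3 min (agonist phase), then capsaicin at EC20 added and read 2 min more for enhancement. Fluorescence ex 480/em 520 nm.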

[17] = target: Thyrotropin receptor (Homo sapiens) (UniProt P16473); experiment: qHTS Assay for Antagonists of the Thyroid Stimulating Hormone Receptor (AID 488980)
In short: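 TSHR-transfected HEK293 cells (2000/well) in HEPES-buffered HBSS with 70 uM RO 20-1724 were stimulated with 4 nM TSH (EC80, final) in the presence of compound. cAMP was measured by HTRF competition after lysis and 30 min at RT.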

[18] = target: Thyrotropin-releasing hormone receptor (Homo sapiens) (UniProt P34981); experiment: qHTS for Small Molecule Agonists and Allosteric Enhancers of Human TRH Receptor: Validation Screen for Agonists (AID 493127;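 active = calcium activation more than 3 SD above the typical response in the agonist read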;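 also: intracellular calcium rise by fluo-8 fluorescence before TRH EC20 addition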); settings: TRH receptor agonist cell assay; at 2 µM; stronger effect = higher value
In short: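 TRHR-expressing cells were plated overnight in serum-containing medium, then loaded with fluo-8 calcium dye at room temperature for 30 min–1.5 h. After a 10 s baseline, compound was pin-transferred and calcium fluorescence (ex 480/em 530) read kinetically for agonist response.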

[19] = target: Galactokinase (Homo sapiens) (UniProt P51570); experiment: qHTS Validation Assay for Inhibitors of Human Galactokinase (GALK) (AID 493189)
In short: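 GALK (5 nM) with 35 uM ATP and 100 uM galactose in HEPES pH 8.0 with MgCl2, NaCl, DTT and BSA. Reaction ran 1 h at room temperature. Residual ATP read by Kinase-Glo Plus luminescence.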

[20] = target: Voltage-gated inwardly rectifying potassium channel KCNH2 (Homo sapiens) (UniProt Q12809); experiment: qHTS Assay for Small Molecule Inhibitors of the Human hERG Channel Activity (AID 588834);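 also: top concentration of the series differs between compounds; lower thallium flux fluorescence means stronger hERG block; nearly all actives have a fitted effect of over 50% in size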
In short: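 U2OS cells BacMam-transduced with hERG, 2000 cells/well, compound ~10 min at 37 °C before stimulation buffer. FluxOR thallium flux fluorescence read kinetically on FDSS; decrease indicates block; AC50 from Hill fits.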

[21] = tested on: Zika virus NS2B-NS3 protease; experiment: Primary screen GU AMC qHTS for Zika virus inhibitors (AID 1347154); also: nearly all actives have a fitted effect of over 70% in size
In short: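 Unlinked Zika NS2B hydrophilic domain/NS3 protease domain noncovalent complex (25 nM final) in 10 mM Tris-HCl pH 8.0, 0.01% Tween 20, with AMC peptide substrate. Fluorescence (ex 340, em 450 nm) change over 15 min, room temperature; percent inhibition fitted to 4-parameter Hill equation.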

[22] = Primary qHTS for small molecule stabilizers of the endoplasmic reticulum resident proteome: Secreted ER Calcium Modulated Protein (SERCaMP) assay (AID 1508630)
In short: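 GLuc-SERCaMP-expressing SH-SY5Y cells, pretreated 16 h with compound, are challenged with thapsigargin to empty ER calcium stores; after 4 h, coelenterazine is added directly to the medium and luminescence is imaged.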

Chain of Ferritin light chain (Equus caballus) (P02791 2-175 limits assumed): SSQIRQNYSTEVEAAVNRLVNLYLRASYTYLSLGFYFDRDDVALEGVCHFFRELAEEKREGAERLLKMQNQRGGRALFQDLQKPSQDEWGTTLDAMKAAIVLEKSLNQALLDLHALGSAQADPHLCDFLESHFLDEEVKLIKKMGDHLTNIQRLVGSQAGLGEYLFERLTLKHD
Chain of Thyrotropin receptor (Homo sapiens) (P16473 whole entry, looked up): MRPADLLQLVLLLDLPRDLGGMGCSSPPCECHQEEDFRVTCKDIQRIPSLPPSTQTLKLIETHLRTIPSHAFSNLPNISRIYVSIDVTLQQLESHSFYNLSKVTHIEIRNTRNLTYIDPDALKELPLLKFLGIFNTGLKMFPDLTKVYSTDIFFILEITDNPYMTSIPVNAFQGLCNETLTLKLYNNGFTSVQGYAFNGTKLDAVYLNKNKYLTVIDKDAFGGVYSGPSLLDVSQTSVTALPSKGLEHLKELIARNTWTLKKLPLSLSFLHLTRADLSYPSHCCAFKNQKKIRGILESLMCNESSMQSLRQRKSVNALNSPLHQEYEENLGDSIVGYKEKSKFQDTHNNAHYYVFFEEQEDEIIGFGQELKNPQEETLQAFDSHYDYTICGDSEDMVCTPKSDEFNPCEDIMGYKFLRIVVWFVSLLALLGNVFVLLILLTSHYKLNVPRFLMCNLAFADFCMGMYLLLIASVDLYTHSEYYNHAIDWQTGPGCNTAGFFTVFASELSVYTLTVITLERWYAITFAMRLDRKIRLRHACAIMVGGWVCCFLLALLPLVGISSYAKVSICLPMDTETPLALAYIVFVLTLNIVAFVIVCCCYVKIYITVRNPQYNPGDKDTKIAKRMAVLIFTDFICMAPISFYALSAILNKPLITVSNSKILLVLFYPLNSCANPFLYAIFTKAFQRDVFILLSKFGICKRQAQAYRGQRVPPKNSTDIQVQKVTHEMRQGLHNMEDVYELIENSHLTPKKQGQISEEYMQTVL
Chain of ATP-dependent DNA helicase Q1 (Homo sapiens) (P46063 whole entry, looked up): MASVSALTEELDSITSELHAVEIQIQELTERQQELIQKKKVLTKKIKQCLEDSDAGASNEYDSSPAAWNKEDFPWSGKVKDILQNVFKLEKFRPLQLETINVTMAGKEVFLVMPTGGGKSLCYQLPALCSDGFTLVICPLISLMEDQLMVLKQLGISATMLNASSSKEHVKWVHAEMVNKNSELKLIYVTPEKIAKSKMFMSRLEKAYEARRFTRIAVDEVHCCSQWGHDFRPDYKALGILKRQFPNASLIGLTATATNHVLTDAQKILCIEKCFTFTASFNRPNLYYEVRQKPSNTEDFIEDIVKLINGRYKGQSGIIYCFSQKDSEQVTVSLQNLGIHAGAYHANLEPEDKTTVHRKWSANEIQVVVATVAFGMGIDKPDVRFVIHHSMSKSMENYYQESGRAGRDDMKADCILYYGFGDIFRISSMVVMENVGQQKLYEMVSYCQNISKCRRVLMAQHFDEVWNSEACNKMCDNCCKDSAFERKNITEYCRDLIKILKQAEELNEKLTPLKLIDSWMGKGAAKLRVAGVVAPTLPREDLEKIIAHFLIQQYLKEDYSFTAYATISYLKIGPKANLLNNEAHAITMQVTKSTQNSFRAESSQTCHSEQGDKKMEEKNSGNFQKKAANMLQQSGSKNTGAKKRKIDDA
Chain of Transient receptor potential cation channel subfamily V member 1 (Homo sapiens) (Q8NER1 whole entry, looked up): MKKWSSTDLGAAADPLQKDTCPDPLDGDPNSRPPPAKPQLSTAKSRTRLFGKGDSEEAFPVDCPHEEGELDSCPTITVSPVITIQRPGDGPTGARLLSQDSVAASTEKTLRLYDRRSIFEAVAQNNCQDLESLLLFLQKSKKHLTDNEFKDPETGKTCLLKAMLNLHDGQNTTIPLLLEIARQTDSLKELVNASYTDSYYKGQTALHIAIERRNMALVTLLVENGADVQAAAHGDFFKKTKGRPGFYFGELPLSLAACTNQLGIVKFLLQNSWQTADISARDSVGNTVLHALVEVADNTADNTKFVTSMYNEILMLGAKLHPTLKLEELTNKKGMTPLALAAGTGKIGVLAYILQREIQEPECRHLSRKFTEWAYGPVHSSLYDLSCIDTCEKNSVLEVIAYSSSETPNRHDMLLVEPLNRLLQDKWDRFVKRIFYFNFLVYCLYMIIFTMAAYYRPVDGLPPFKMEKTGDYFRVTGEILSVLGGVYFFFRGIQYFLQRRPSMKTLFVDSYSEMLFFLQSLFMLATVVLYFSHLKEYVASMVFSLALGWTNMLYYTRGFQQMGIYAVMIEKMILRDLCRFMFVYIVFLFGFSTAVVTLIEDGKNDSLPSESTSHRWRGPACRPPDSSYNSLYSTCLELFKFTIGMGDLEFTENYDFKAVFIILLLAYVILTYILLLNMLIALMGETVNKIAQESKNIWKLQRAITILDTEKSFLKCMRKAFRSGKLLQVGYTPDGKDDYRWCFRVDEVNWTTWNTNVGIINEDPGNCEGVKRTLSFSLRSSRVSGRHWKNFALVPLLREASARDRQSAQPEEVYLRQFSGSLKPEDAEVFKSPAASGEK
Chain of M-phase phosphoprotein 8 (Homo sapiens) (Q99549 whole entry, looked up): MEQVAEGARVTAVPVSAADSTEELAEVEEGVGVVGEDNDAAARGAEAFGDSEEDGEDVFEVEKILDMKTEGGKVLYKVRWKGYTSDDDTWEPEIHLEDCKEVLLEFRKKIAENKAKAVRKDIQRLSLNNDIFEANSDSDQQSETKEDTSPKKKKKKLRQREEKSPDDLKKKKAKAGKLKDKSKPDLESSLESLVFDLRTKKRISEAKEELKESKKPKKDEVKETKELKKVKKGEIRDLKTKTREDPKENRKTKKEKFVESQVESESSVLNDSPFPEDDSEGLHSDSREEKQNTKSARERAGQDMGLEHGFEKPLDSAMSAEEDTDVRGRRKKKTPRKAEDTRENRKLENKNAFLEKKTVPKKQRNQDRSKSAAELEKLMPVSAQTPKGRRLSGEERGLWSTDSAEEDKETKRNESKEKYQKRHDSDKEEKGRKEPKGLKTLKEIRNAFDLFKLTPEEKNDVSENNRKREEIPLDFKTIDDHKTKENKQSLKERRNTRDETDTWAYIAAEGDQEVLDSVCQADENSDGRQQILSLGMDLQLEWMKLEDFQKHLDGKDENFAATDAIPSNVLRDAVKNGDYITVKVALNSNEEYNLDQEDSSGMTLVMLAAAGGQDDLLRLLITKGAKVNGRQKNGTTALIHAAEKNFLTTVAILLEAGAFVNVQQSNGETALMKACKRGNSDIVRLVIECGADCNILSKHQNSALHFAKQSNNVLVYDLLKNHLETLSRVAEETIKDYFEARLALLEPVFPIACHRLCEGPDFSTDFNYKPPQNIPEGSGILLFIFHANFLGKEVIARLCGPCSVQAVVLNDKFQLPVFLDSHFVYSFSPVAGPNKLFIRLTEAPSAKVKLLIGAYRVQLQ
Chain of DNA repair nuclease/redox regulator APEX1 (Homo sapiens) (P27695 whole entry, looked up): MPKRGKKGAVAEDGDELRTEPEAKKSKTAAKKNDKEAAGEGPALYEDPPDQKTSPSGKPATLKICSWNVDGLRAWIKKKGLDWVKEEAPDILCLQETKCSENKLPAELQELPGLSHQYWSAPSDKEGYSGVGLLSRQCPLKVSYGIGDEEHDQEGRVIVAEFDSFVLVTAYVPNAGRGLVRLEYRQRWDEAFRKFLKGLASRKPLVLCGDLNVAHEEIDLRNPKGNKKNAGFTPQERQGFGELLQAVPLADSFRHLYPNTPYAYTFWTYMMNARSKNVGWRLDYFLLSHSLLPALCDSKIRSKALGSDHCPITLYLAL
Chain of Voltage-gated inwardly rectifying potassium channel KCNH2 (Homo sapiens) (Q12809 whole entry, looked up): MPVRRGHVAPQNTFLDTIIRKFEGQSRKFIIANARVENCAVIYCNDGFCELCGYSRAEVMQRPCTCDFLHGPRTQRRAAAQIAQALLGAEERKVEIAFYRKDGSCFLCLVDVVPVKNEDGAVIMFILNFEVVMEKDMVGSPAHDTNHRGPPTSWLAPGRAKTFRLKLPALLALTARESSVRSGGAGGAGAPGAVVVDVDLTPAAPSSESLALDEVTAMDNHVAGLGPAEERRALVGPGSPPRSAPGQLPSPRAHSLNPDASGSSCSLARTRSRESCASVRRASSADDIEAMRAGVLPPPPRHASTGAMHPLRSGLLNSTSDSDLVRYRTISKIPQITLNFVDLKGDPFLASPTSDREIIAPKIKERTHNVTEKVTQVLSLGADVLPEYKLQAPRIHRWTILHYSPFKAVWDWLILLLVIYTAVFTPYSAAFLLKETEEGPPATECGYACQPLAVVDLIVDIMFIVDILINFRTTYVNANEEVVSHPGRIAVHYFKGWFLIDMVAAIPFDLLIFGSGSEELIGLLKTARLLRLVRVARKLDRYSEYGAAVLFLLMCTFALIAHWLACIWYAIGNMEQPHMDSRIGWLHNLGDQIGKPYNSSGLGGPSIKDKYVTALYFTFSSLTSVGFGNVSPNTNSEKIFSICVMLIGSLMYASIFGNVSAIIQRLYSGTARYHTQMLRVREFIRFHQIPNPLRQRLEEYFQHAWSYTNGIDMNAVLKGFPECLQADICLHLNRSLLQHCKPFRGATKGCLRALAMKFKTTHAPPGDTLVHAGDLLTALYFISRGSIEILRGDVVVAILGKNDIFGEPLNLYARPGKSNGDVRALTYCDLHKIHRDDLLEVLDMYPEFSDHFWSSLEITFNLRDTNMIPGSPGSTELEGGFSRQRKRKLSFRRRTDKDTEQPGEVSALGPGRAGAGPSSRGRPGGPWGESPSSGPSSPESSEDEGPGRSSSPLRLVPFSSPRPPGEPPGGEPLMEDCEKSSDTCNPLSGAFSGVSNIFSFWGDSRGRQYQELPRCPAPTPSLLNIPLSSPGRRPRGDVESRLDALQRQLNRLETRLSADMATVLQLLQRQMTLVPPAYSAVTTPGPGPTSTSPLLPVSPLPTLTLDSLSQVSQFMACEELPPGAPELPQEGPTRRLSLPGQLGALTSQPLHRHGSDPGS

CC(O)C(C)OC(=O)[C@@H]1C[C@@H]2c3cccc4c3c(cn4C(C)C)C[C@H]2N(C)C1 (some centres undefined)
outcome [1]: inactive | activity change, negative = inhibition ([2]; at 57.5 µM (top of the series)): 2.46% (inactive) | max response ([2]; measured here: cell count channel max response): -4.58% | max response ([2]; measured here: lipid channel max response): -0.261% | Potency [3]: inactive | Potency [4]: inactive | Potency [5]: 11.2 µM (active) | Potency [6]: 12.6 µM (active) | Potency [7]: 12.6 µM (active) | Potency [8]: 7.94 µM (active) | Potency [9]: 14.1 µM (active) | outcome [10]: inactive | outcome [11]: inactive | Potency [12]: inactive | Potency [13]: inactive | Potency [14]: inactive | Potency [15]: inactive | outcome [16]: inactive | outcome [17]: inactive | activation [18]: 4% (inactive) | outcome [19]: inactive | Potency [20]: inactive | Potency [21]: inactive | Potency [22]: inactive

From PubChem BioAssay (NCATS)
